Measurements as given in PubChem BioAssay (NCI).
This is part of a sample that, as a whole, favours compounds with a hit. Of some 83,000 tested, about 20% had one in any assay.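 96-well plates, one dose, 48 hours. Percent growth reported; active if below 10.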 A number with no mark means an inactive call. Activity calls are given as the source filed them.

Columns and labels:
Assay in all cases: NCI-60 one-dose screen, 48 h (100 = growth as untreated, 0 = no growth, -100 = all killed)
Conditions in all cases: 10 µM unless noted
[1] = test system: T-47D breast
[2] = test system: MDA-MB-435 melanoma
[3] = test system: SW-620 colon
[4] = test system: MCF7 breast
[5] = test system: HCT-116 colon
[6] = test system: HCC-2998 colon
[7] = test system: KM12 colon
[8] = test system: BT-549 breast

Row | SMILES | growth [1] | growth [2] | growth [3] [%] | growth [4] | growth [5] | growth [6] | growth [7] | growth [8]
1 | O=c1[nH]nc(-c2ccc(Cl)cc2)cc1Cc1ccccc1 | 84.1% | 106% | 105 | 92.2% | 93% | 113% | 102% | 
2 | Clc1ccc(-c2nnc(-c3ccco3)o2)cc1 | 99.2% | 89.7% |  |  | 87.3% | 94.4% | 106% | 101%
3 | CCCCN1CCN(c2ccc3nc(-c4ccc5nc(-c6cc(OC)c(OC)c(OC)c6)[nH]c5c4)[nH]c3c2)CC1 | 66% | 53.5% |  | 19.9% |  | 100% | 59.3% | 80.2%
4 | COc1ccc(OC)c(C(=O)Nc2cccc(-c3cc(=O)c4ccccc4o3)c2)c1 | 85.6% | 96.2% |  | 92% | 88% | 104% | 92.5% | 88.2%
5 | COc1ccc(-c2nnc(-c3ccc4c(c3)nc(-c3ccccc3)n4C3CCCCC3)o2)cc1 | 4.1% (active) | 59.6% |  | 33.2% | 34.7% | 81.5% | 39.9% | 30.9%
6 | COc1ccc(-n2nnc(C(=O)NCCc3c[nH]c4ccc(F)cc34)c2C)cc1 | 89.3% | 101% |  | 95.7% | 93.5% | 106% | 103% | 103%
7 | Cc1cc(-c2ccccc2)cc(SC#N)[n+]1[O-] | 46.2% | 47.5% |  | 23% | 36% | 62% | 37.7% | 52.2%
8 | N#Cc1c(N)n2c(nc1=Nc1ccc(Cl)cc1)sc1cc(Cl)ccc12 | 73.8% | 102% | 87.9 | 60.5% | 89.1% | 107% | 29.5% | 
9 | NC(=O)c1c(NC(=O)c2ccccn2)sc2c1CCC(=O)C2 | 5.3% (active) | 21.3% |  | 39.1% | 9.08% (active) | 81% | 6.82% (active) | 5.57% (active)
10 | CC(=O)Nc1cccc(C2=CC(c3ccc(C)cc3)n3ncnc3N2)c1 (stereo unspecified) | 87.5% | 112% | 102 | 96.9% | 103% | 112% | 97.2% | 
11 | CN(C)c1ccc(C#Cc2c(F)cccc2Cl)cc1 | 41.8% | 99.8% |  | 39.5% | 84.8% | 76.2% | 85.4% | 98.2%
12 | NS(=O)(=O)c1cn(-c2ncnc3nc[nH]c23)ccc1=O | 76.7% | 103% |  | 104% | 94.5% | 107% | 92.9% | 109%
13 | CC(=O)Nc1ccc(-c2cc3c(NCc4ccc(F)cc4)ncnc3s2)cc1 | 74% | 93% |  | 75.7% | 80.7% | 90.1% | 99.3% | 71.7%
14 | Cc1cc(C)on1 | 94.4% | 99.5% | 110 | 96.6% | 110% | 94.5% |  | 
15 | CN1CCN(C2=C(Cl)C(=O)c3ccccc3C2=O)CC1 | 80.8% | -75% (active) | 98.8 | 54.9% | 10.2% | 86.5% |  | 
16 | N=C(N)c1ccc(-c2ccc(-c3ccc(Cl)c(Cl)c3)o2)nc1 | 85.9% | -52.1% (active) |  | -76.8% (active) | -57.8% (active) | 77.8% | -15% (active) | 94.9%
17 | O=C(O)c1ccccc1C(=O)Nc1ccc(Cl)cc1 | 87.2% | 85.7% | 93 | 103% | 96.3% | 92.6% | 85.8% | 
18 | CC(C)(C)OC(=O)N1Cc2cc3ccccc3nc2C1CO (stereo unspecified) | 103% | 88.1% |  | 90.7% | 98.4% |  | 106% | 85%
19 | CC1=CC(=O)C(C(C)C)=CC1=Nc1cc(Br)c(O)c(Br)c1 | 75.5% | -11.7% (active) |  | 23.2% | 1.14% (active) | -43.5% (active) | -1.83% (active) | 26.4%

Row | SMILES | growth [1] | growth [2] | growth [3] [%] | growth [4] | growth [5] | growth [6] | growth [7] | growth [8]
20 | CN1C[C@@H](c2ccc(Cl)cc2)[C@]2(NC(=S)N(c3ccc(F)c(Cl)c3)C2=O)[C@@]12C(=O)NC1C=CC(Cl)=C[C@H]12 (stereo partly specified) | 21% | 56.8% |  | 18% |  | 77.8% | 55% | 21.6%
21 | COc1cc(C2CC(=O)Nc3n[nH]c(-c4ccccc4)c32)cc(OC)c1OC (stereo unspecified) | 67.3% | -2.19% (active) |  | 47.1% | 45.1% | 68% | 51.5% | 52.4%
22 | CCNCCNc1cc(-c2ccc(C(F)(F)F)cc2)c(C#N)c2nc3cc(Cl)c(Cl)cc3n12 | -53.2% (active) | -92.6% (active) |  | -70.6% (active) | -88.3% (active) | -88.9% (active) | -77.7% (active) | -2.28% (active)
23 | O=C(CCCCCCCn1cc(-c2cccnc2)nn1)Nc1ccccc1-c1ccccc1 | 28% | 22.5% | 20.6 | 38.5% | 0.699% (active) | 38.1% |  | 
24 | CCCCN(Cc1ccc(C(=O)NO)cc1)C(=O)Nc1ccc(OCCCCCCCCCn2cc(CCCCC(=O)N[C@H](C(=O)N3C[C@H](O)C[C@H]3C(=O)NCc3ccc(-c4scnc4C)cc3)C(C)(C)C)nn2)cc1 | 32.2% | 34.8% |  | 8.44% (active) | 20.9% | 57.2% | 22.1% | 42.2%
25 | COc1ccc(O)c(-c2cc(-c3ccccc3)c(C#N)c(=O)[nH]2)c1 | 79.3% | 102% |  | 87.5% | 89.7% | 99.8% | 90.8% | 70.6%
26 | CCOc1ccc2nc(-c3cccc(OCC(=O)NC(C)C)c3)nc(Nc3ccc(-c4cn[nH]c4)cc3)c2c1 | -25.2% (active) | 6.53% (active) |  | -16.8% (active) | 5.64% (active) | 24.6% | 5.29% (active) | -44.2% (active)
27 | Nc1ccc2c(S(=O)(=O)O)ccc(S(=O)(=O)O)c2c1 | 82.5% | 107% | 106 | 93.1% | 93.9% | 98.7% | 110% | 
28 | O=c1oc2ccc(Cl)cc2cc1-c1cs/c(=N/N=C\c2ccc(Cl)cc2)n1/N=C/c1ccc(Cl)cc1 | 87.5% | 103% |  | 95.7% | 91.9% | 103% | 107% | 109%
29 | N=C(N)c1ccc(-c2ccc(-c3ccc(Cl)cc3Cl)o2)cc1 | 57.6% | -63.6% (active) |  | -73.7% (active) | -68.8% (active) | -93.2% (active) | -77.7% (active) | 94.7%
30 | CCOC(=O)c1sc2ccc(NCc3nc[nH]c3C)cc2c1NC(=O)c1cc(OC)c(OC)c(OC)c1 | 76.2% | 71.7% |  | 62.6% | 55.4% | 106% | 93.7% | 94.8%
31 | CCn1c(Sc2nnc(Nc3ccccc3)s2)nc2c1c(=O)n(C)c(=O)n2C | 87.2% | 103% |  | 98.6% | 94.7% | 92.7% | 110% | 87.1%
32 | CN(C)CCC(O)(Cc1ccccc1)c1ccccc1 (stereo unspecified) | 96.4% | 91.8% | 114 | 110% | 103% | 87% |  | 
33 | CSc1nc2sc3cc(Cl)ccc3n2c(=N)c1C#N | 70% | 96.9% | 71.7 | 49% | 92.9% | 86.8% | 19.8% | 
34 | CSc1ccc(Cl)c(C(=O)Nc2sccc2C(N)=O)c1 | 44.1% | 110% | 96.5 | 64.8% | 109% | 102% | 99.8% | 
35 | CCOc1cc(C2C(Cl)C(=O)N2n2cnnc2)ccc1O (stereo unspecified) |  | 96.2% | 97.2 | 97.5% | 93.3% | 99.7% | 99.1% | 93%
36 | c1ccc2c(c1)ncn2-c1nc2ccccc2n2c1nc1ccccc12 |  | 102% | 78.4 | 7.93% (active) | 67.2% | 20.5% | 47.7% | 91.6%
37 | C=C1C(=O)O[C@H]2[C@H]1CC/C(Cn1cc(CNCCc3c[nH]c4ccccc34)nn1)=C\CC[C@@]1(C)O[C@@H]21 |  | 97% | 46.1 | 90.2% | 64.8% | 97.1% | 98% | 90.6%
